Results as given in PubChem BioAssay AID1159580 (chemical genetic matrix, 2015).
Among all 5,500 compounds or so, about 2,000 (36%) were called active. Not shown: some 18% with an inconclusive outcome. Cut-off read from the data, not from the text of the source: active = normalized growth mostly below about 0.91 (no sharp cut-off); inconclusive = no clear call, values can overlap the other calls; inactive = mostly above about 0.92. This is one part of the list.

Assay: chemical genetic growth profiling, strain panel (AID 1159580);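 note: tested at 20 µM; growth read once vehicle control cultures reached saturation at 30 °C; 1 = growth at the plate median or of vehicle wells; lower values mean less growth of the strain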
Settings: S. cerevisiae deletion strains, growth OD

Measured: normalized growth

CN(C)CC[C@@H](c1ccc(Br)cc1)c1ccccn1
inactive: locus YAL040C, strain CLN3, stronger effect = lower value 1.05 | locus YCL061C, strain MRC1 (second series), stronger effect = lower value 0.993 | locus YDR363W, strain ESC2, stronger effect = lower value 0.97 | locus YER002W, strain NOP16, stronger effect = lower value 0.99 | locus YGR078C, strain PAC10, stronger effect = lower value 0.991 | locus YMR307W, strain GAS1, stronger effect = lower value 1.01 | locus YNL128W, strain TEP1, stronger effect = lower value 0.984 | locus YNL175C, strain NOP13, stronger effect = lower value 0.988 | locus YNL197C, strain WHI3, stronger effect = lower value 0.928 | locus YNL224C, strain SQS1, stronger effect = lower value 0.985 | locus YNL322C, strain KRE1, stronger effect = lower value 0.983 | locus YOR083W, strain WHI5 (second series), stronger effect = lower value 0.912 | locus YPL055C, strain LGE1, stronger effect = lower value 1

CCN(CC)CCOCCOC(=O)C(CC)(CC)c1ccccc1
inactive: locus YHR030C, strain SLT2, stronger effect = lower value 0.99 | locus YHR079C, strain IRE1, stronger effect = lower value 1.01 | locus YJL095W, strain BCK1, stronger effect = lower value 0.988 | locus YJR066W, strain TOR1, stronger effect = lower value 0.902 | locus YLR113W, strain HOG1, stronger effect = lower value 1.03 | locus YNL183C, strain NPR1, stronger effect = lower value 0.908 | locus YOR231W, strain MKK1, stronger effect = lower value 0.993 | locus YPL256C, strain CLN2, stronger effect = lower value 0.972
